Calls of active or inactive are those of the source. How the source made its calls: active means hit-call score of the fitted dose curve at least 0.9, where 1 is the maximum; inactive means score below 0.9.
Assays:
Settings in all cases: mRNA level, 48 h; actives raise or lower the signal
[1] = read-out: Cytochrome P450 3A4 (Homo sapiens) (UniProt P08684); assay: LTEA_HepaRG_CYP3A4: Life Technologies and Expression Analysis (LTEA) Assay for CYP3A4 using HepaRG (AID 2283487)
In short: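 HepaRG, 48 h exposure, 8-pt CRC from 100 uM (half-log), 0.5% DMSO, duplicates; serum-free induction medium. Readout: CYP3A4 mRNA, qRT-PCR, ACTB/GAPDH/POLR2A normalization. Bidirectional fit vs DMSO.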

[2] = read-out: DNA damage-inducible transcript 3 (DDIT3), DDIT3 (gene 1649); assay: LTEA_HepaRG_DDIT3: Life Technologies and Expression Analysis (LTEA) Assay for DNA damage-inducible transcript 3 (DDIT3) using HepaRG (AID 2283488)
In short: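 HepaRG cells, 48 h after plating, exposed 48 h in serum-free induction medium to 8 half-log concentrations up to 100 uM in 0.5% DMSO, in duplicate. DDIT3 mRNA measured by TaqMan qRT-PCR, normalized to ACTB, GAPDH and POLR2A. Fitted bidirectionally against DMSO.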

[3] = read-out: Pro-epidermal growth factor (Homo sapiens) (UniProt P01133); assay: LTEA_HepaRG_EGF: Life Technologies and Expression Analysis (LTEA) Assay for Epidermal growth factor (EGF) using HepaRG (AID 2283489)
In short: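 EGF transcript measured by Fluidigm TaqMan qRT-PCR with three housekeeping genes for normalization, 48 h after dosing HepaRG cultures in duplicate (top 100 uM, half-log steps, 0.5% DMSO vehicle). Gain or loss relative to DMSO fitted.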

[4] = read-out: Early growth response protein 1 (EGR1) transcription factor, EGR1 (gene 1958); assay: LTEA_HepaRG_EGR1: Life Technologies and Expression Analysis (LTEA) Assay for Early growth response protein 1 (EGR1) transcription factor using HepaRG (AID 2283490)
In short: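 Read-out is EGR1 mRNA level by qRT-PCR, normalized to three housekeeping genes and analysed for gain or loss of signal against 0.5% DMSO. Source cells: human HepaRG, treated 48 h at up to 100 uM in half-log dilutions.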

[5] = read-out: Ezrin (EZR), EZR (gene 7430); assay: LTEA_HepaRG_EZR: Life Technologies and Expression Analysis (LTEA) Assay for Ezrin (EZR) using HepaRG (AID 2283491)
In short: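 Read-out is EZR transcript level by qRT-PCR, normalized to three housekeeping genes and fitted bidirectionally against the DMSO control. Human HepaRG cells received test chemicals for 48 h at eight half-log concentrations up to 100 uM in 0.5% DMSO.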

[6] = read-out: Cytochrome P450 3A7 (Homo sapiens) (UniProt P24462); assay: LTEA_HepaRG_CYP3A7: Life Technologies and Expression Analysis (LTEA) Assay for CYP3A7 using HepaRG (AID 2283492)
In short: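 CYP3A7 transcript measured by qRT-PCR (ACTB, GAPDH, POLR2A normalization) after 48 h chemical exposure of HepaRG cells in duplicate. Eight half-log concentrations, maximum 100 uM, 0.5% DMSO vehicle; bidirectional curve fitting against DMSO baseline.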

CYP3A5 (gene 1577) = assay: LTEA_HepaRG_CYP3A5: Life Technologies and Expression Analysis (LTEA) Assay for CYP3A5 using HepaRG (AID 2283493)
In short: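 HepaRG cells, plated 48 h then in serum-free induction medium, dosed in duplicate for 48 h with eight half-log concentrations up to 100 uM in 0.5% DMSO. Gene mRNA by Fluidigm TaqMan qRT-PCR, normalized to ACTB, GAPDH, POLR2A.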

[7] = read-out: Fatty Acid-Binding Protein 1 (FABP1), FABP1 (gene 2168); assay: LTEA_HepaRG_FABP1: Life Technologies and Expression Analysis (LTEA) Assay for Fatty Acid-Binding Protein 1 (FABP1) using HepaRG (AID 2283494)
In short: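 HepaRG, 48 h post-plating switched to serum-free induction medium, then dosed 48 h (duplicate, 8 pts, ≤100 uM, 0.5% DMSO). RNA → Fluidigm TaqMan qRT-PCR, FABP1 normed to ACTB/GAPDH/POLR2A. Bidirectional curve fit vs DMSO.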

[8] = read-out: Cytochrome P450 4A22 (Homo sapiens) (UniProt Q5TCH4); assay: LTEA_HepaRG_CYP4A22: Life Technologies and Expression Analysis (LTEA) Assay for Cytochrome P450 4A22 (CYP4A22) using HepaRG (AID 2283495)
In short: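 Gene expression measured by qRT-PCR against three housekeeping genes (ACTB, GAPDH, POLR2A), with gain or loss fitted relative to 0.5% DMSO vehicle. HepaRG cultures received 48 h chemical treatment, top concentration 100 uM, half-log steps, duplicate wells.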

[9] = read-out: Cytochrome P450 7A1 (Homo sapiens) (UniProt P22680); assay: LTEA_HepaRG_CYP7A1: Life Technologies and Expression Analysis (LTEA) Assay for Cytochrome P450 7A1 (CYP7A1) using HepaRG (AID 2283496)
In short: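 HepaRG cells plated 48 h, then switched to serum-free induction medium and exposed in duplicate for 48 h to 8-point half-log series from 100 uM in 0.5% DMSO. CYP7A1 mRNA by qRT-PCR (TaqMan), normalized to ACTB/GAPDH/POLR2A; bidirectional fit versus DMSO.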

[10] = read-out: Glutathione S-Transferase (GSTA2), GSTA2 (gene 2939); assay: LTEA_HepaRG_GSTA2: Life Technologies and Expression Analysis (LTEA) Assay for Glutathione S-Transferase (GSTA2) using HepaRG (AID 2283497)
In short: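 HepaRG, 48 h dosing, 8-pt half-log CRC from 100 uM, 0.5% DMSO vehicle, n=2; RNA → Fluidigm TaqMan qRT-PCR; GSTA2 vs ACTB/GAPDH/POLR2A; gain/loss fit vs DMSO.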

[11] = read-out: Glutamate-cysteine ligase catalytic (GCLC), GCLC (gene 2729); assay: LTEA_HepaRG_GCLC: Life Technologies and Expression Analysis (LTEA) Assay for Glutamate-cysteine ligase catalytic (GCLC) using HepaRG (AID 2283498)
In short: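 Read-out is GCLC transcript level by Fluidigm-based TaqMan qRT-PCR, normalized to three housekeeping genes and fitted in both directions relative to 0.5% DMSO. Human HepaRG cells received chemicals for 48 h, up to 100 uM.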

[12] = read-out: growth arrest and DNA damage 45 (GADD45G), GADD45G (gene 10912); assay: LTEA_HepaRG_GADD45G: Life Technologies and Expression Analysis (LTEA) Assay for growth arrest and DNA damage 45 (GADD45G) using HepaRG (AID 2283499)
In short: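 GADD45G transcript level by qRT-PCR (housekeeping-normalized: ACTB, GAPDH, POLR2A) after 48 h chemical treatment of a single HepaRG lot in serum-free induction medium; eight-point half-log series up to 100 uM in 0.5% DMSO, duplicates, up- or down-regulation scored.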

[13] = read-out: Glutamate-cysteine ligase regulatory (GCLM), GCLM (gene 2730); assay: LTEA_HepaRG_GCLM: Life Technologies and Expression Analysis (LTEA) Assay for Glutamate-cysteine ligase regulatory (GCLM) using HepaRG (AID 2283500)
In short: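 Differentiated HepaRG cells exposed 48 h in serum-free induction medium to eight half-log concentrations up to 100 uM (0.5% DMSO). GCLM mRNA by TaqMan qRT-PCR, normalized to ACTB, GAPDH and POLR2A; bidirectional fit versus DMSO.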

[14] = read-out: Glutathione S-transferase M3 (GSTM3), GSTM3 (gene 2947); assay: LTEA_HepaRG_GSTM3: Life Technologies and Expression Analysis (LTEA) Assay for Glutathione S-transferase M3 (GSTM3) using HepaRG (AID 2283501)
In short: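 GSTM3 transcript levels came from Fluidigm TaqMan qRT-PCR normalized to three housekeeping genes, fitted in both directions against DMSO. HepaRG cultures received chemicals for 48 h in serum-free induction medium (0.5% DMSO), 8 half-log concentrations up to 100 uM, duplicate.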

[15] = read-out: Heat shock 70 kDa protein 1 (HSPA1A), gene 3303; assay: LTEA_HepaRG_HSPA1A: Life Technologies and Expression Analysis (LTEA) Assay for Heat shock 70 kDa protein 1 (HSPA1A) using HepaRG (AID 2283502)
In short: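 Human HepaRG cells in serum-free induction medium were exposed in duplicate for 48 h to 8 half-log concentrations, highest 100 uM, in 0.5% DMSO. HSPA1A mRNA read by TaqMan qRT-PCR, normalized to ACTB, GAPDH, POLR2A, fitted bidirectionally against DMSO.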

[16] = read-out: Hypoxia-inducible factor 1-alpha (Homo sapiens) (UniProt Q16665); assay: LTEA_HepaRG_HIF1A: Life Technologies and Expression Analysis (LTEA) Assay for Hypoxia-inducible factor 1 (HIF1A) Trancription factor using HepaRG (AID 2283503)
In short: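 Differentiated HepaRG cells in serum-free induction medium exposed 48 h, in duplicate, to 8-point half-log series from 100 uM in 0.5% DMSO. HIF1A mRNA measured by TaqMan qRT-PCR, normalized to ACTB/GAPDH/POLR2A, fitted bidirectionally versus DMSO.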

[17] = read-out: 3-Hydroxy-3-Methylglutaryl-CoA Synthase 2 (HMGCS2), HMGCS2 (gene 3158); assay: LTEA_HepaRG_HMGCS2: Life Technologies and Expression Analysis (LTEA) Assay for 3-Hydroxy-3-Methylglutaryl-CoA Synthase 2 (HMGCS2) using HepaRG (AID 2283504)
In short: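 Readout is HMGCS2 transcript by qRT-PCR, housekeeping-normalised (ACTB/GAPDH/POLR2A) and fitted bidirectionally against 0.5% DMSO. Differentiated HepaRG cells received chemicals 48 h, duplicate wells, eight half-log concentrations topping at 100 uM.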

HGF (gene 3082) = assay: LTEA_HepaRG_HGF: Life Technologies and Expression Analysis (LTEA) Assay for Hepatocyte Growth Facto (HGF) using HepaRG (AID 2283505)
In short: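 HGF transcript was quantified by TaqMan qRT-PCR against three housekeeping genes after 48 h treatment of HepaRG cells. Exposure ran in duplicate over eight half-log steps topping at 100 uM in 0.5% DMSO vehicle.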

[18] = read-out: Insulin Like Growth Factor 1 (IGF1), IGF1 (gene 3479); assay: LTEA_HepaRG_IGF1: Life Technologies and Expression Analysis (LTEA) Assay for Insulin Like Growth Factor 1 (IGF1) using HepaRG (AID 2283506)
In short: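 Differentiated HepaRG cells in serum-free induction medium, exposed 48 h in duplicate to 8 half-log concentrations up to 100 uM in 0.5% DMSO. IGF1 mRNA by Fluidigm qRT-PCR, normalised to ACTB, GAPDH and POLR2A.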

Measured: outcome

Chain of Hypoxia-inducible factor 1-alpha (Homo sapiens) (Q16665 whole entry, looked up): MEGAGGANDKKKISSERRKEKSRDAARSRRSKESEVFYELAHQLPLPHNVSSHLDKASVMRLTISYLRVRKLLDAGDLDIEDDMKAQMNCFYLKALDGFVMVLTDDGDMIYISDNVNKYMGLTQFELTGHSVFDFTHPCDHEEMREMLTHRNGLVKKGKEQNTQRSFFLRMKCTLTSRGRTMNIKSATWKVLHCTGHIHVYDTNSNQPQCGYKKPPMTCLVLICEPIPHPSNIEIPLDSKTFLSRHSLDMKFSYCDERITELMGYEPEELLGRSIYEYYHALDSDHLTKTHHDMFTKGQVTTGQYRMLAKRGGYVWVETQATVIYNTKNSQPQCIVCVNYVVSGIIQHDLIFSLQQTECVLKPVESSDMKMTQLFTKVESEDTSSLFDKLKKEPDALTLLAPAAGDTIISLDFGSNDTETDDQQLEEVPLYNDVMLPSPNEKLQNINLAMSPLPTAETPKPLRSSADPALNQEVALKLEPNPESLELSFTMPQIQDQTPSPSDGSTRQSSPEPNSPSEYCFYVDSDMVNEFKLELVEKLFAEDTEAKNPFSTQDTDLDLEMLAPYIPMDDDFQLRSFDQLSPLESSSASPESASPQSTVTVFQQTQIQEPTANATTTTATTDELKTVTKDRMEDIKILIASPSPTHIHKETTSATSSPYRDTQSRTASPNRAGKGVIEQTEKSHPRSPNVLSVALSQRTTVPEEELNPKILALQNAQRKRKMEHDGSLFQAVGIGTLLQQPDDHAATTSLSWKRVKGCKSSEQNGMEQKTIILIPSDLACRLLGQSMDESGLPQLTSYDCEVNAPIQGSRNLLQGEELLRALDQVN
Chain of Cytochrome P450 3A4 (Homo sapiens) (P08684 whole entry, looked up): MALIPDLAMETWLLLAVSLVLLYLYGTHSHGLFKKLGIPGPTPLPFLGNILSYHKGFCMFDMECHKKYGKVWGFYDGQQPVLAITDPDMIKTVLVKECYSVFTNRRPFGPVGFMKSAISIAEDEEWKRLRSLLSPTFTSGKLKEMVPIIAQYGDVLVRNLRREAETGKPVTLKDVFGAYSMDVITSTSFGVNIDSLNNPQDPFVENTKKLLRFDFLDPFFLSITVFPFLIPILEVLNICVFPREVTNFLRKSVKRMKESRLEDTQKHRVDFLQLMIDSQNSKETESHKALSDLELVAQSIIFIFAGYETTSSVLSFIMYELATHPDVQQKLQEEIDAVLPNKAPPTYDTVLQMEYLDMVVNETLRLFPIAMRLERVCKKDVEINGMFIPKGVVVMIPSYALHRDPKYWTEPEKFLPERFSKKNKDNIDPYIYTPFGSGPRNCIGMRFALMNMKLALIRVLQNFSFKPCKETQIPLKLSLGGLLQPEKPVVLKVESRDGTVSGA
Chain of Cytochrome P450 3A7 (Homo sapiens) (P24462 whole entry, looked up): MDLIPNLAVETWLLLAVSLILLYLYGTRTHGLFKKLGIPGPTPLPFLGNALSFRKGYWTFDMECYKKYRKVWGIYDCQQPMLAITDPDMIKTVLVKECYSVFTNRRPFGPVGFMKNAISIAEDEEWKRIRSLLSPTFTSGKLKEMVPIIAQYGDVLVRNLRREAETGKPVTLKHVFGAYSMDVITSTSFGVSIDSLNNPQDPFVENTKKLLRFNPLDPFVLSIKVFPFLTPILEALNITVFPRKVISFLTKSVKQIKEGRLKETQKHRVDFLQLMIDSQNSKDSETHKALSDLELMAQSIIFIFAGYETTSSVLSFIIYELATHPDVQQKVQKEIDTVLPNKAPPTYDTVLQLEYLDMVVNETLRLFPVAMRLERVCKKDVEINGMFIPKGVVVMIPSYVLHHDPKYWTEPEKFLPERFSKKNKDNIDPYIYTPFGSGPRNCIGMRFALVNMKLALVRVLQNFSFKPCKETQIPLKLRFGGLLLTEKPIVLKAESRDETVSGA

N#CCCCCC#N
inactive: all assays above

O=[N+]([O-])c1ccc(Cl)cc1
inactive: all assays above

Reference: PubChem BioAssay (EPA / NIEHS)
